Compounds with a hit are over-represented: about 2.3% of the library has one in this group of screens.
CHO-K1 Ca antag – counter-screen for M1 antagonists: effect in parental CHO-K1 cells | actives 0.6% (n = 360,000) | ATP-induced calcium, Fluo-8 fluorescence | AID 602250 | inhibition, % at 3 µM;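 active means inhibition above a per-plate cutoff, the plate's mean sample inhibition plus 3 SD, cut at about 24% in these data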
M1 PAM – positive allosteric modulators of human M1 muscarinic receptor. CHO-K1 hM1, Fluo-8 calcium fluorescence, ACh EC20; 0% = ACh EC20, 100% = maximal ACh. activation, % at 3 µM. actives 0.088% (n = 360,000). AID 588819; in the data active means activation above about 19%, passing the limit was not always enough
Target sequence (P11229 whole entry, looked up): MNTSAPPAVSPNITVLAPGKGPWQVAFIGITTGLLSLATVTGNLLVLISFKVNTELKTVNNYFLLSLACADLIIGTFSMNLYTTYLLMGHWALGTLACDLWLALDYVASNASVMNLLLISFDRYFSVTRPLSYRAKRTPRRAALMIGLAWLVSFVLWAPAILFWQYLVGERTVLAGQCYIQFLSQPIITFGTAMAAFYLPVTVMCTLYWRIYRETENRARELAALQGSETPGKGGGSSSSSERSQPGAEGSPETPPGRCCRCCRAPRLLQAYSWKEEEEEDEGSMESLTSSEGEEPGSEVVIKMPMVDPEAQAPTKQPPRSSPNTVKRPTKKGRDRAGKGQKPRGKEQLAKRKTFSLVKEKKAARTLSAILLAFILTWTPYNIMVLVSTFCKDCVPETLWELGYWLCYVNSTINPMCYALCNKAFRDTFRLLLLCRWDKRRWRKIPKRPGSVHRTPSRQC
CHO-K1 Ca PAM – counter-screen for M1 PAMs: effect in parental CHO-K1 cells. ATP EC20, Fluo-8 calcium fluorescence; 0% at ATP EC20, 100% at ATP max. activation, % at 3 µM. actives 0.02% (n = 360,000);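 active means activation above the run cutoff, the mean activation of all test compounds plus 3 SD, cut at about 40% in these data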;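 further: peak over basal fluorescence ratio in a 140 s read after ATP addition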
CHO-K1 Ca ag – nonselective activator or artifact in parental CHO-K1 cells. Fluo-8 calcium fluorescence; scaled to maximal ATP response, vehicle zero. activation, % at 3 µM. actives 0.48% (n = 360,000). AID 602248; in the data active means activation above about 15%;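 further: untransfected CHO-K1 host cells lacking M1 receptor as counterscreen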
M1 ag – human M1 muscarinic receptor agonism | P11229 | CHO-K1 hM1, Fluo-8 calcium fluorescence, agonist mode; 0% DMSO, 100% acetylcholine EC100 | activation, % at 3 µM | actives 0.33% (n = 360,000) | AID 588814;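 active means activation above the run's mean compound activation plus 3 SD, cut at about 16% in these data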;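 further: peak over basal fluorescence ratio within a 140 s kinetic read after compound addition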
CHRM1 antagonist – antagonists of human M1 muscarinic receptor; actives 1.3% (n = 360,000); CHO-K1 hM1, Fluo-8 calcium fluorescence, ACh EC80 antagonist; P11229; inhibition, % at 3 µM;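 active means percent inhibition above its own plate's cutoff, namely the mean of that plate's compound wells plus 3 SD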;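 further: peak over basal fluorescence ratio during 140 s after agonist addition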
Hits are given with their value; i = inactive; nt = no result shown.

SMILES | CHO-K1 Ca antag | M1 PAM | CHO-K1 Ca PAM | CHO-K1 Ca ag | M1 ag | CHRM1 antagonist
CC(=O)C1=C(C)NC(=S)NC1c1cc([N+](=O)[O-])ccc1O (stereo not given) | i | i | i | 17 | i | i
Cc1nn(C(=O)c2cccc([N+](=O)[O-])c2)c(C)c1Sc1ccccc1 | 26 | i | i | i | i | i
CCn1cc(S(=O)(=O)Nc2ccc(Cl)cc2F)cn1 | i | i | i | i | i | i
COc1ccccc1CNC(=O)c1ccccc1OCc1ccc(F)cc1 | i | i | 44 | 42 | i | i
Cc1c(NC(=S)NC(=O)c2ccccc2Cl)c(=O)n(-c2ccccc2)n1C | i | 29 | i | i | i | i
CC(C)Cc1nc2oc3c(Cl)ncnc3c2c2c1CCCC2 | i | i | i | i | i | i
O=C(CSc1nnc(NC(=O)c2c(F)cccc2F)s1)NC1CCCC1 | i | i | i | i | i | i
COc1ccc(S(=O)(=O)N2CCC(C(=O)NCCC(=O)Nc3nccs3)CC2)cc1 | i | i | i | i | i | i
CCN1CCN(C(=O)C2CCCN(S(=O)(=O)c3cccc4nsnc34)C2)CC1 (stereo not given) | i | i | i | i | i | i
O=C(O)c1cc(Br)ccc1NS(=O)(=O)c1cccc2nsnc12 | 27 | i | i | i | i | i
COC(=O)c1ccc(CN2CCCC(C(=O)Nc3ccc(-c4ccn[nH]4)cc3)C2)cc1 (stereo not given) | i | i | i | i | 36 | i
CCOc1ccc(CN(C)C(=O)CNC(=O)C2CCCCC2)cc1OC | i | i | i | i | i | i
CC(Nc1nc(-c2ccncc2)nc2ccccc12)c1ccccc1 (stereo not given) | i | i | i | i | i | i
Cc1ccccc1NS(=O)(=O)c1ccc(C(=O)N2CCN(c3ccccn3)CC2)cc1 | i | i | i | i | i | i
Cc1cc(S(=O)(=O)N2CCCC(C)C2)ccc1-n1cnnn1 (stereo not given) | i | i | i | i | i | i
CCN(CC)CCNC(=O)C1c2ccccc2Oc2ccccc21 | i | i | i | i | i | 92.6
CC1CN(C(=O)c2cccc(S(=O)(=O)N3CCN(c4ccc(F)cc4)CC3)c2)CC(C)O1 (stereo not given) | i | i | i | i | i | i
CCN(CC)S(=O)(=O)c1cccc(NC(=O)/C=C/c2ccc([N+](=O)[O-])cc2)c1 | i | i | i | i | i | i
COc1ccc(NC(=O)CS(=O)c2cccc(Cl)c2)cc1 (stereo not given) | i | i | i | i | i | i
COc1cc(C2NC(=S)NC(c3ccccc3)=C2C(C)=O)cc(Cl)c1OCC(=O)O (stereo not given) | i | i | i | i | i | i
O=C(O)CN(c1ccc(F)cc1)S(=O)(=O)c1ccc2c(c1)OCCO2 | i | i | i | i | i | i
CCN(CC)S(=O)(=O)c1ccc(N2CC(C(=O)NCCc3c[nH]c4ccccc34)CC2=O)cc1 (stereo not given) | i | i | i | i | i | i
COc1ccc(Br)cc1C(=O)NC(=S)Nc1ccc(CN2CCOCC2)cc1 | i | i | i | i | i | 32
COc1cc(OC)cc(C(=O)Nc2cccc3cccnc23)c1 | i | i | i | i | i | i
Cc1ccc(C)c(N(CC(=O)NC2CCCCC2)C(=O)CNC(=O)c2ccco2)c1 | i | i | i | i | i | i
SMILES | CHO-K1 Ca antag | M1 PAM | CHO-K1 Ca PAM | CHO-K1 Ca ag | M1 ag | CHRM1 antagonist
O=C(CSc1ccc2ccccc2n1)NCCCN1CCCC1=O | i | i | i | i | i | i
O=C(CNC(=O)c1cccc(Cl)c1)Nc1ccc(F)c(F)c1F | i | i | i | i | i | i
CC1=C(C(=O)N2CCOCC2)C(c2ccc(Cl)cc2)NC(=S)N1 (stereo not given) | i | i | i | 20 | i | i
Cc1ccc(NS(=O)(=O)c2ccc(C(=O)N3CC(C)CC(C)C3)cc2)cc1 (stereo not given) | 36 | i | i | 53 | 60 | 53
COc1ccc(CCNC(=O)c2ccc(Br)o2)cc1Br | i | nt | i | i | nt | nt
Cc1ccc(S(=O)(=O)Nc2cccc(C(=O)NCC(c3ccco3)N(C)C)c2)cc1F (stereo not given) | i | i | i | i | i | 43
O=C(CCNS(=O)(=O)c1ccc(Br)s1)NCc1ccc(F)cc1 | 29.4 | i | i | i | i | i
COc1cccc(NC(=O)Nc2nc(-c3ccc(OC)c(OC)c3)cs2)c1 | i | i | i | i | i | 31
COc1ccc(C(=O)/C=C2/C(=O)Nc3ccccc32)cc1OC | i | i | i | i | 18 | 33
Cc1ccc(CS(=O)(=O)c2cn(CC(=O)Nc3ccon3)c3ccccc23)cc1 | i | i | i | 19 | i | i
COc1cc2cc(CCCOC(=O)c3ccc(C(F)(F)F)cc3)oc(=O)c2cc1OC | i | i | i | i | i | i
COc1ccc(N2CCN(C(CNC(=O)CC(C)(C)C)c3ccc4c(c3)OCO4)CC2)cc1 (stereo not given) | i | i | i | i | i | 31.2
COc1cccc(N2CC(C(=O)Nc3nnc(SCCN4CCOCC4)s3)CC2=O)c1 (stereo not given) | i | i | i | i | i | i
c1ccc(OCCN2CCN(C(c3ccccc3)c3ccccc3)CC2)cc1 | i | i | i | i | i | 52
O=C(CCc1nc2ccccc2c(=O)[nH]1)Nc1nnc(SCc2ccccc2F)s1 | i | i | i | i | i | 48.6
O=C(NC1CCCCC1)c1c2c(nc3ccccc13)CCC2 | i | i | i | i | i | i
COc1ccc(C(=O)C[n+]2ccc3c(c2)nc(-c2ccccc2)n3C)cc1 | i | i | i | i | i | 56.8
CCNC(=O)C1CCCN(Cc2ccc(C(=O)OCC)cc2)CC1 (stereo not given) | i | i | i | i | i | 65
O=C(NCC1(N2CCCCC2)CCCCC1)c1ccc(NS(=O)(=O)c2ccccc2)cc1 | 27.6 | i | i | i | i | i
CCC1CCc2sc(C(=O)N(C)CC(=O)Nc3ccc(N4CCOCC4)cc3)cc2C1 (stereo not given) | i | i | i | i | i | i
CN(C)CCCN(C(=O)c1ccco1)c1nc2ccc(F)cc2s1 | i | i | i | i | 17 | i
Cc1cc(F)ccc1C(O)c1ncc(-c2ccccc2C(F)(F)F)[nH]1 (stereo not given) | i | i | i | i | i | i
CCN(CC)CC#CCC(O)(c1ccccc1)C1CCCCC1 (stereo not given) | i | i | i | 16 | i | 99

Assay outcomes: PubChem BioAssay, The Scripps Research Institute Molecular Screening Center
